According to ChEMBL document CHEMBL4513216, “Probing the Open Global Health Chemical Diversity Library for Multistage-Active Starting Points for Next-Generation Antimalarials” (ACS Infect Dis, 2020):
About 8,600 (12%) of roughly 69,000 compounds showed an effect of 50% or more. The full list was thinned out, with strong results kept by preference.

System: Plasmodium berghei
Assay: Screen against P. berghei liver stage (PbLuc), transformed with Luciferase, at 10uM
Type: functional, HepG2
Conditions: tested at 10 uM

Row | SMILES | INHIBITION [%]
1 | CC(CC(=O)NCCS(N)(=O)=O)C1CCCCC1 (stereo not drawn) | 16
2 | COc1ccc(-c2noc(-c3ccc(N4CCC[C@H]4CO)nc3)n2)cc1 | 84.8
3 | Cc1ccc(Oc2cc(F)ccc2O[C@@H]2CCC[C@@H](N)[C@H]2O)cc1 | 94.1
4 | Cc1nc(CN2CCCC2c2ccsc2)nc2ccccc12 (stereo not drawn) | 53.8
5 | NCc1ccnc(Oc2ccc(F)cc2)c1 | 82.9
6 | O=C(c1cc[nH]n1)N1CCC(F)(F)C2(CCN(c3ccccn3)C2)C1 (stereo not drawn) | 37.8
7 | CCOCc1ccc(CNC2=NCCCN2)cc1 | 47.1
8 | O=C(NC[C@]12COC[C@H]1CN(CC1CCOCC1)C2)c1ccccc1 | 30.3
9 | CCn1nc(C)c2nc(C(C)C)nc(N(C)Cc3ccco3)c21 | 11.8
10 | CCC(=O)Nc1cc(Br)cnc1OCC(F)(F)F | 67.1
11 | CC(=O)N1CCC(n2ccc(-c3cnc(NCC(C)C)nc3)n2)CC1 | 56
12 | CCCc1cnc(C)nc1N1CCC(Cn2cc(CN(C)C)nn2)CC1 | -16.1
13 | CCN(CC)c1ncc(Cl)c(C(=O)NC2CCC(O)CC2)n1 (stereo not drawn) | 60.1
14 | COC(=O)C(C)(C)NC(=O)c1cnc(C(C)(C)C)s1 | 25.1
15 | CC(C(=O)N1CCCCCC1)N1CCN(c2nccs2)CC1 (stereo not drawn) | 31.1
16 | CCc1noc(C)c1C(=O)N1CCCC1c1c(C)nn(C)c1C (stereo not drawn) | 31.8
17 | c1cc(-c2c[nH]nc2C2CCCCC2)nc(N2CCCCCC2)n1 | 90.1
18 | Cc1ccc(NC2CCN(C(=O)c3ccc(Cl)o3)CC2)nn1 | -33.5
19 | CCCc1n[nH]c(C2CN(CCCS(=O)(=O)N(C)C)CCO2)n1 (stereo not drawn) | -21.7
20 | Cc1ccc(-c2nc(C(=O)NCC3CCOC3)cs2)cc1 (stereo not drawn) | 41.5
21 | O=C(Nc1ccc(Br)cc1F)c1cc(CN2CCOCC2)on1 | -43.7
22 | CC(C)n1nc2c(cc1=O)CN(CCOc1ccc(C#N)cc1)CC2 | -7.94
23 | CN(C)C(=O)c1cccc(C2CCN(c3ncccn3)CC2)n1 | -19.7
24 | CCCOc1ccccc1CCCNc1ncnc2oc(C)nc12 | 83.5
25 | O=C(CCNC(=O)c1ccoc1)Nc1ccc(F)cc1F | 59
26 | CC(C)NC(=O)N1CCCC2(CCN(c3ccccc3)C2=O)C1 (stereo not drawn) | -20.8

Row | SMILES | INHIBITION [%]
27 | COc1cccc(N2CCN(C(=O)CN(C)c3cnccn3)CC2)c1 | 35.4
28 | O=c1cc(CN(Cc2ccco2)C2CC2)nc2ccc(Br)cn12 | 9.65
29 | O=c1ccc2c(n1CCN1CCCC1)CCN(Cc1ccoc1)CC2 | 8.47
30 | CN1CCN(CC2CN(CC3CC3)Cc3nccn3C2)CC1 (stereo not drawn) | 19.4
31 | CNC(=O)CN1CCO[C@H]2CN(C(=O)C3CC3)C[C@H]21 | -8.85
32 | Fc1ccc(OCCCN2CCOC(Cn3cncn3)C2)cc1 (stereo not drawn) | 19.4
33 | Cc1ccc(C)n1C(C)C(=O)N1CCCN(Cc2cscn2)CC1 (stereo not drawn) | 26.55
34 | O=C(c1cccnc1)N1CCc2ncnc(C3CCOC3)c2CC1 (stereo not drawn) | 25.6
35 | Cc1ncc(CC(=O)N2CCC3(CCC(=O)N(C4CC4)C3)CC2)c(=O)[nH]1 | 50.8
36 | O=C(COc1cccc(F)c1)N1C[C@H](CO)C[C@H](CN2CCCC2)C1 | 10.42
37 | CS(=O)(=O)N[C@@H]1CCN(Cc2cccs2)[C@H]1Cc1cccnc1 | -21.4
38 | CN[C@@H](C)C(=O)N(Cc1cccc(C)c1)Cc1ccccc1OC | 34.1
39 | COc1ccc(CCNC2CCCN(Cc3noc(C)n3)C2)cc1 (stereo not drawn) | 35.9
40 | Cc1ccccc1OCCC(=O)NC(C)c1nnc2n1CCCCC2 (stereo not drawn) | 28.8
41 | COCC1CC2(CCN(Cc3cnn(C)c3)CC2)CN1c1ncccn1 (stereo not drawn) | 18.5
42 | CCOc1ccnc(N2CCN(C(=O)c3cccnc3)CC2)n1 | 15.5
43 | Cc1nc(CO[C@@H]2CN(Cc3ccsc3)[C@@H]3COC[C@@H]32)cs1 | 14.1
44 | CCN(CC)C(=O)c1ccn(COc2ccc(F)cc2F)n1 | -3.93
45 | CN(C)C(=O)N1C[C@H]2CN(Cc3cccc(F)c3)C(=O)[C@H]2C1 | 33
46 | CCc1ncc2c(n1)CN(c1nnc(C)c(C)c1C#N)CC2 | -28.7
47 | CCCc1nn(Cc2csc(CC)n2)c(=O)o1 | 61
48 | COCC1CN(Cc2ccc(OC)cc2)Cc2nn(C)cc21 (stereo not drawn) | 93.3
49 | CSc1ccsc1C(=O)NS(=O)(=O)c1cccc(C#N)c1 | 16.9
50 | COC(=O)CN1CCSC(c2ccccc2)C1 (stereo not drawn) | 48.2
51 | CN(Cc1ccc(-n2ccnc2)cc1)CC1CCCN1c1cccnn1 (stereo not drawn) | -12.1
52 | Cc1nc(C(C)(C)C)sc1C(=O)NCCNc1ncccc1C#N | -26.6

Row | SMILES | INHIBITION [%]
53 | Cc1ccc2ncnc(N3CCOCC3c3c(C)nn(C)c3C)c2c1 (stereo not drawn) | 30
54 | Cc1ccc(OCCN2CCC(c3nc(C)n4c(C)csc34)CC2)cc1 | 29.1
55 | COc1ccc(CNc2cccnc2-n2cccn2)c(OC)c1OC | 41.5
56 | CSC1=Nc2c(cnn2-c2cccc(Cl)c2)C2=NCCCN12 | 79.7
57 | CS(=O)(=O)NC1CC2(CCN(CCF)CC2)Oc2ccccc21 (stereo not drawn) | 12.5
58 | c1cnnc(N2CCCC2CNCc2cscn2)c1 (stereo not drawn) | -56.1835
59 | CC(=O)N1CCN(CCNC(=O)c2nc3ccccc3c(=O)[nH]2)CC1 | -96.2
60 | CC(=O)NCc1noc2c1CN(CCN1CCCC1)CC2 | 39.3
61 | Cc1nc(CN2CCC23CCN(Cc2ccco2)CC3)cs1 | 49.4
62 | O=C1OCCN1CC(=O)N1C[C@@H]2CC[C@H]1CN(C(=O)c1ccccn1)C2 | 44.8
63 | CC(O)CCn1ccc2[nH]c(=O)c(C#N)cc2c1=O (stereo not drawn) | -1.09
64 | O=C(NCCc1c[nH]cn1)c1ccc2c(c1)C(=O)N(C1CCCC1)C2=O | 36.6
65 | CC(C)C1CN(C(=O)c2ccncc2)CCS1 (stereo not drawn) | 19.6
66 | Cc1cc(C2CCCN2Cc2ccn(C)c(=O)c2)on1 (stereo not drawn) | 20.1
67 | CC(C)c1noc(CCCC(=O)N2CCN(Cc3ccsc3)CC2)n1 | 21.5
68 | CCc1nnc(CN2CCC3(CC2)Nc2ccccc2NC3=O)o1 | 18.2
69 | Cc1cc(C)cc(N(C)S(=O)(=O)c2cc(C(=O)O)cs2)c1 | 34.7
70 | CC1(C)CN=C(N2CCN(CC3CCOC3)CC2)S1 (stereo not drawn) | 32
71 | CC(C)C(=O)Nc1cc(C(C)(C)C)nn1-c1ccccn1 | -6.94
72 | Cc1nn(C)cc1-c1cc(C(F)F)n2nc(CCC(=O)O)nc2n1 | 21.9
73 | COc1ccccc1-n1cc(C(=O)NCCCn2ccnn2)cn1 | -12.5
74 | Cn1ncc2c(NCC(=O)N3CCNCC3)nc(C(C)(C)C)nc21 | 16.8
75 | Cc1ccc(-c2ccc(CC3NCCN(C)C3=O)cc2)cc1 (stereo not drawn) | 29.2
76 | O=C(c1ccco1)N1CCO[C@@H]2CNCC[C@@H]2C1 | -0.388
77 | CCc1cc(C)nc(N2CCN(C(C)c3nc(C)no3)CC2)n1 (stereo not drawn) | 53.4
78 | NC(=O)C1CCCN1C(=O)c1cccc2c1OCO2 (stereo not drawn) | -27.3

Row | SMILES | INHIBITION [%]
79 | CCO[C@@H]1CCN(C(=O)N(C)C)[C@@H]1Cc1cnn(C)c1 | 12.4
80 | Cc1nc[nH]c1CN1C[C@H]2CC[C@@H](C1)N(C(=O)c1cnn(C)c1)C2 | 10.7
81 | O=C1NCCCC12CCN(c1nc3c(c(C(F)(F)F)n1)CCCC3)C2 (stereo not drawn) | 80.7
82 | CC(C)COC(=O)N1CCCN(C(=O)c2ccnc(N(C)C)c2)CC1 | 33.4
83 | O=C(NCC1CCOCC1)[C@H]1C[C@@H]2CCN(c3nncs3)C[C@@H]2O1 | 24.3
84 | c1cc(CNCC2OCCc3cn(CC4CCOCC4)nc32)ccn1 (stereo not drawn) | 19.9
85 | CS(=O)(=O)c1ccc(NC(=O)CSc2ccc3c(c2)CCC3)cc1 | 31.2
86 | CNc1cc(-c2ccncc2)ncn1 | 24.8
87 | CCS(=O)(=O)N1CCO[C@H]2[C@H](Oc3ncccc3F)CC[C@@H]21 | 17.4
88 | O=C1CCCN1CCCN1CCCC1Cn1cccn1 (stereo not drawn) | 24.6
89 | NC(=O)c1ccc(C2CN(Cc3ccc(F)cc3)CCO2)nc1 (stereo not drawn) | 31.3
90 | NC(=O)[C@@H]1CN2CCN(C(=O)C3CC3)C[C@@H]2[C@H]1c1ccccc1 | 16.9
91 | CN(C)C(=O)CNC(=O)CCn1ncc2c(Cl)cccc21 | -15.8
92 | COCCN(Cc1ccc(F)cc1Cl)C(=O)c1ccc(=O)[nH]n1 | 16.6
93 | COCCn1ccc2ccc(C(=O)O)cc21 | -19.6
94 | COc1ccc(-c2nc(C(=O)NCC3CCOC3)cs2)cc1OC (stereo not drawn) | 34.7
95 | NC(=O)N1CC[C@@H]2O[C@@H](COCC(=O)N3CCCC3)CC[C@@H]21 | 15.4
96 | CN1C(=O)CC(c2cnn(C)c2)C12CCN(C(=O)c1cscn1)CC2 (stereo not drawn) | 61.4
97 | O=C(NCc1ccccn1)Nc1cc(C(F)(F)F)c[nH]c1=O | 57.2
98 | Cc1nc(C2CCCNC2)nc2c1CCCN2Cc1ccccn1 (stereo not drawn) | 11.8
99 | O=C(Nc1ccc(F)cc1)N1C[C@@H]2C[C@H](C(=O)N3CCOCC3)[C@H](C1)O2 | 1.58
100 | CC(C)c1ncc(CN2CCC(O)(c3ccccc3F)CC2)cn1 | 33.04
101 | CC(C)C[C@H](NC(=O)Nc1ccc(F)c(Cl)c1)C(=O)O | 47.1
102 | Cc1cc(CN2CCN(C(=O)NC(C)c3ccncc3)CC2)on1 (stereo not drawn) | 14.9
103 | CNc1cc(C(=O)N(C)Cc2cc(-c3cccs3)n[nH]2)ccn1 | 47.6
